FMDV inh: High Throughput Screening for Foot and Mouth Disease Virus Antivirals | FMDV antiviral cell-based qHTS | Potency, µM (top dose mostly 57.9 µM), without a hit: at the highest dose activity change, negative = inhibition, actives largely listed as inhibitors | 410,000 tested, 1.2% active | AID 1159524, 2015; calls by dose curve; tested in HEK293T cells; also: read-out not given here; potency is read from the fitted curve at half-maximal effect; nearly all actives have a fitted effect of over 45% in size
HCMV inh: qHTS Assay for inhibitors of the human cytomegalovirus (HCMV); activity change, negative = inhibition, % at 57.5 µM; HFF cells, HCMV-luciferase reporter, 72 h; hits give low values; 410,000 tested, 4.5% active; AID 1259415, 2018; in the data active = activity change below about -60%; inconclusive = no clear call, values can overlap the other calls; inactive = above about -39%
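After 16 h attachment at 37C, HFF cells received test compound and HCMV-luciferase (1 PFU/cell); reporter luminescence read 72 h later, data normalized against buffer-only and known inhibitor Salinomycin.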
VACV mCherry inh: qHTS for Stage-Specific Inhibitors of Vaccinia Orthopoxvirus: mCherry Reporter Primary qHTS. Vaccinia virus mCherry reporter infection, fluorescence. Potency, µM (titrated, usually from 36.5 µM), without a hit: at the top dose activity change, negative = inhibition, hits mostly inhibitors. 310,000 tested, 0.63% active. AID 720579, 2013; calls by dose curve; tested in A549 cells; also: potency is read from the fitted curve at half-maximal effect; nearly all actives have a fitted effect of over 35% in size
Marburg entry inh: qHTS for inhibitors of binding or entry into cells for Marburg Virus; Marburg virus pseudotyped entry inhibition, cell reporter; Potency, µM (highest dose often 37.8 µM), without a hit: at the highest dose activity change, negative = inhibition, actives largely listed as inhibitors; 300,000 tested, 1.8% active; AID 540276, 2011; calls by dose curve; tested in HEK293 cells; also: potency is read from the fitted curve at half-maximal effect
Lassa entry inh: qHTS for Inhibitors of binding or entry into cells for Lassa Virus | Potency, µM (top dose mostly 37.9 µM), for inactives: top-dose activity change, negative = inhibition, hits mostly inhibitors | Lassa virus pseudotype entry inhibition, cell reporter | 300,000 tested, 1.2% active; calls by dose curve; tested in HEK293 cells; also: potency is read from the fitted curve at half-maximal effect; nearly all actives have a fitted effect of over 50% in size
Vaccinia Venus: qHTS for Stage-Specific Inhibitors of Vaccinia Orthopoxvirus: Venus Reporter Primary qHTS | 330,000 tested, 0.46% active | Potency, µM (top dose mostly 36.5 µM), without a hit: at the highest dose activity change, negative = inhibition, most hits filed as inhibitors | Vaccinia virus Venus reporter expression, fluorescence; calls by dose curve; tested in A549 cells; also: potency is read from the fitted curve at half-maximal effect; nearly all actives have a fitted effect of over 30% in size
Starred values were filed as active, the others as inactive; i = inactive; ? = inconclusive; . = no result given; [ ] = another dose, or the depositor's remark. A selection: hits, their analogues and other compounds. The true share with any hit is near 6.5%. % is scaled to controls: 0 for no effect and ±100 for the full control effect.

SMILES	FMDV inh	HCMV inh	VACV mCherry inh	Marburg entry inh	Lassa entry inh	Vaccinia Venus
CCn1c(=NC(=O)CS(=O)(=O)c2ccc(C)cc2)sc2cccc(OC)c21	?	-62.4*	-31.0%	?	?	-23.1%
CNc1ccc2nc3ccccc3[n+](C)c2c1	-17.4%	-100.9*	136.6%	.	.	367.4%
Cc1cccc(C(=O)NC(=O)Nc2ccc(-n3nc(C(F)(F)F)cc3C(F)(F)F)cc2)c1	-9.6%	-2.6	2.3%	-14.9%[46.1 µM]	-19.5%[46.1 µM]	-8.6%
C(=N\Nc1nc2ccccc2[nH]1)/c1ccncc1	0.3%	24.2	?	?	?	0.1%
Cc1cc(OCCOCCNC(C)C)cc(C)c1Cl	0.0%	-11.9	.	?	?	-26.7%
COC(=O)/C(C#N)=C/c1c(N2CCN(c3ccccc3)CC2)nc2ccccn2c1=O	10.9%	.	-4.1%	-29.1%[46.1 µM]	17.5%[46.1 µM]	-4.9%
CN1CCc2cc3c(c4c2[C@H]1[C@H](O)c1ccccc1-4)OCO3	-15.6%	-70.8*	?	-4.6%	-23.2%	21.8%
Cc1c(C(=O)Nc2cccc(C(F)(F)F)c2)oc2ccc(S(=O)(=O)N3CCOCC3)cc12	?	-2.2	.	-28.6%	-6.4%	.
CCNC(=O)/C(C#N)=C/c1c(N2CCN(c3ccccc3)CC2)nc2c(C)cccn2c1=O	-18.3%	94.4	-1.9%	-15.2%	?	-11.4%
S=C(c1ccc(Cl)cc1)N1CCN(Cc2ccccc2)CC1	0.0%	?	?	-0.5%[46.1 µM]	-19.2%[46.1 µM]	3.9%
CC(=O)NC1=C(Nc2ccc(N(C)C)cc2)C(=O)c2ccccc2C1=O	-12.2%	-87.9*	?	?	1.58µM*	-7.7%
Clc1ccc2nccnc2c1	.	.	-14.4%	.	.	5.8%
COc1cc(N2C(=O)C=CC2=O)c(OC)cc1Cl	35.5µM*	-97.7*	-1.4%	?	?	-22.2%
O=C(OCC(=O)N1CCCC1)c1cc([N+](=O)[O-])ccc1Cl	10µM*	-19.0	-10.7%	8.9%[46.1 µM]	16.1%[46.1 µM]	17.0%
COc1cccc(C(=O)N2CCc3cc(OC)c(OC)cc3C2COc2ccc3c(C)cc(=O)oc3c2)c1 (centres undefined)	0.0%	5.1	-23.3%	?	-27.3%[46.1 µM]	-12.8%
Cc1cccc(OC(=O)CSc2nnc(-c3ccc4c(c3)OCO4)o2)c1C	-28.1%	7.6	-11.7%	-1.0%[46.1 µM]	-14.7%[46.1 µM]	-6.9%
COc1ccc(/C=C2\SC(=O)N(CCC(=O)N3CCCCC3CCO)C2=O)cc1 (centres undefined)	-14.2%	-7.5	-3.4%	-0.4%[46.1 µM]	0.3%[46.1 µM]	-12.7%
COc1ccccc1C(=O)N[C@@H]1c2ccccc2C2(CCN(Cc3nccs3)CC2)[C@H]1OC	-13.7%	.	-20.6%	.	.	-6.2%
Cc1[nH]nc2ncc(C(=O)c3ccccc3O)cc12	-27.0%	-82.1*	.	3.7%	2.1%	.
CCC(Sc1ncc(S(=O)(=O)c2ccc(C)cc2)c(=O)[nH]1)C(=O)Nc1cc(C)ccc1C (centres undefined)	-3.0%	-9.6	1.8%	?	.	1.5%
CCOC(=O)COc1ccc([N+](=O)[O-])cc1-c1ccnc2cc(-c3ccc(C)cc3)nn12	-19.0%	18.7	-5.5%	-11.0%[46.1 µM]	0.2%[46.1 µM]	-0.1%
c1ccc(-c2nc3nonc3nc2-c2ccccc2)cc1	?	-78.0*	-20.1%	?	-25.5%	-9.3%
Cc1cnc(-n2ncc(C(=O)NCCN3CCOCC3)c2C(C)C)nc1-c1ccc(F)cc1	8.6%	.	-2.6%	.	.	-2.0%

Compound activity: PubChem BioAssay, National Center for Advancing Translational Sciences (NCATS)
